Values joined by “and” are separate entries in the source; they are usually repeats but may differ in a detail not shown here. Equal values may be shown once. Compounds without any hit were thinned out: in the full panel of roughly 83,000, 20% have a hit.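 Treatment: one concentration, 48 hours, 96-well format. Scoring: percent growth, with anything below 10 considered active.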 Active and inactive are the calls of the source.

The experiment has as its system MDA-MB-468 breast. As to the kind of experiment: NCI-60 one-dose screen, 48 h (100 = growth as untreated, 0 = no growth, -100 = all killed). Particulars: 10 µM unless noted.
`Fc1ccc(-n2cc(COc3ncnc4sc5c(c34)CCCC5)nn2)cc1Cl`: the growth is 106% (inactive).
As for `COc1cc(NCCCCCNC(C)C)c2ncccc2c1`, the figure is 87.6% (inactive) and 39.1% (inactive); as for `CCO/C=N/S(=O)(=O)c1cc2c(cc1Cl)NC=NS2(=O)=O`, 98.3% (inactive).
As for `NC(=O)[C@@H]1CC2CCC1C2` (stereo not given in full), the figure is 99.4% (inactive); as for `O=C1c2cccnc2C(=O)c2c1c(C(=O)NCCn1ccnc1)c1ccccn21`, -6.68% (active).
As for `COc1cc(OC)cc(C2=C3CC[C@@H]4[C@H](CC[C@]5(C)C(=O)CC[C@@H]45)C3=CC3C(O)c4cccnc4N4C(=O)COC234)c1` (stereo not given in full), the figure is 105% (inactive).
For the molecule `CNC(=O)c1cc(Oc2ccc3nc(Nc4ccc(Cl)c(C(F)(F)F)c4)ccc3c2)ccn1`, the growth was 45.3% (inactive).
The result for `COC(=O)/C=C/c1cc(O)c2oc(-c3ccc(O)c(O)c3)c(C(=O)OC)c2c1` reads 26.7% (inactive).
As for `O=c1oc2ccc(I)cc2c(=O)n1-c1ccc(F)cc1F`, the figure is -8.85% (active).
The result for `[Cl][Ru].c1ccc(-c2cccc(-c3ccccn3)n2)nc1.c1ccc(-c2ccnc3c2ccc2c(-c4ccccc4)ccnc23)cc1` reads -21.4% (active).
Regarding `COc1cccc(OC)c1C(=O)N[C@@H]1C(=O)N2[C@@H]1SC(C)(C)[C@@H]2C(=O)O`, the growth is 114% (inactive).
On to `O=S(=O)(O)c1ccc(Cl)cc1`, for which the growth is 105% (inactive).
For the molecule `CCOC(=O)C1=CSC2=NC3=C(CCC/C3=C\c3cc(OC)c(OC)c(OC)c3)C(c3cc(OC)c(OC)c(OC)c3)N12` (stereo not given), the growth was 33.8% (inactive).
As for `O=C1/C(=C/c2ccccc2Br)COc2ccc(O)cc21`, the figure is 69.1% (inactive).
As for `O=C(CCCCN1CCOCC1)Nc1ccc(Cn2nnc3c2C(=O)c2nnn(Cc4ccc(NC(=O)CCCCN5CCOCC5)cc4)c2C3=O)cc1`, the figure is -76.9% (active).
As for `O=C1Nc2ccc(Cl)cc2/C1=N/N=C/c1c[nH]c2ccccc12`, the figure is 98.7% (inactive); as for `COc1ccc(OC2=CC(=O)c3ccc(C)nc3C2=O)cc1`, 86.2% (inactive).
Turning to `CC(C)OC1=C(Cl)C(=O)c2ccccc2C1=O`, the growth is 69.1% (inactive).
The result for `CCSc1nc2scc(C)c2c(=O)[nH]1` reads 110% (inactive); that for `CCN1CCN(c2cc(C(=O)Nc3nc4ccc(Oc5ccnc(C(=O)NC)c5)cc4s3)cc(C(F)(F)F)c2)CC1`, 43.3% (inactive).
The result for `CC(C)c1c(C(=O)Nc2ccccc2)c(-c2ccccc2)c(-c2ccc(F)cc2)n1CC[C@@H]1CC=CC(=O)O1` reads -48.3% (active).
The result for `COc1ccc(C(=O)/C=C/Nc2cc(-c3ccccc3)nn2-c2ccccc2)cc1` reads 70.4% (inactive); that for `O=S1(=O)NCCN1CCNc1nccc(-c2c(-c3cccc(O)c3)nc3sccn23)n1`, 96.8% (inactive); that for `COc1ccc(-n2nc(C)c3c(Nc4ccc(NC(=O)Nc5cccc(C(F)(F)F)c5)cc4)ncnc32)cc1`, -14% (active).
For the molecule `CCN(CC)c1ccc(/C=C/C=C2\NC(=O)NC2=O)cc1`, the growth is -5.35% (active).
The result for `CC(CN)[C@@H]1CC[C@]2(CO)CC[C@]3(C)[C@H](CC[C@@H]4[C@@]5(C)CCC(N)C(C)(C)[C@@H]5CC[C@]43C)[C@@H]12` (stereo not given in full) reads 6.19% (active); that for `COC(=O)c1[nH]nc2c1C1(C(=O)c3cccc4cccc1c34)C(C#N)=C(N)O2` (stereo not given), 86.3% (inactive).
As for `O=C(/C=C/c1ccco1)Nc1ncc(Cc2cc(Cl)ccc2Cl)s1`, the figure is 14.6% (inactive); as for `C#CCO[C@H]1CC[C@H](OCC#C)[C@@H]2[C@H]1[C@H]1C[C@@H]3[C@@]4(C)CCC[C@@](C)(C(=O)OC)[C@@H]4CC[C@@]23C=C1C(C)C`, 91.3% (inactive).
The result for `COc1cc(C(=O)n2nc(N)c3c(C)cc(C)nc32)cc(OC)c1OC` reads 20.3% (inactive); that for `Cc1ncc(C(=O)Nc2ccc(CN3CCN(C)CC3)c(C(F)(F)F)c2)cc1C#Cc1ccc(N)nc1`, 10.9% (inactive); that for `COc1cc(C)cc2oc3oc(=N)c(C(=O)c4ccccc4)cc3c(=O)c12`, 108% (inactive).
Turning to `C=C(C)[C@@H]1CC[C@]2(C=O)CC[C@]3(C)[C@H](CC[C@@H]4[C@@]5(C)CCCNC(C)(C)[C@@H]5CC[C@]43C)[C@@H]12`, the growth was 64.6% (inactive).
The result for `CC1(C)CC[C@]2(C(=O)O)CC[C@]3(C)C(=CC[C@@H]4[C@@]5(C)C/C(=C/O)C(=O)C(C)(C)[C@@H]5CC[C@]43C)[C@@H]2C1` reads 77.3% (inactive); that for `COc1cc(/C=N/OC(=O)Nc2ccccc2)cc(OC)c1OC`, 105% (inactive).
The result for `NNc1ncccn1` reads 102% (inactive).
Regarding `C=C(C)[C@@H]1CC[C@]2(C(=O)N3CCN(C)CC3)CC[C@]3(C)[C@H](CC[C@@H]4[C@@]5(C)C/C(=C/c6cccnc6)C(=O)C(C)(C)[C@@H]5CC[C@]43C)[C@@H]12`, the growth was 51.5% (inactive).
The result for `N#Cc1c(-c2ccccn2)[nH]c(=S)[nH]c1=O` reads 110% (inactive); that for `OC(c1ccc(Cl)cc1)(c1ccc(Cl)cc1)C(O)(c1ccc(Cl)cc1)c1ccc(Cl)cc1`, 12.6% (inactive).
The result for `COc1cc(Cl)ccc1C` reads 64.9% (inactive).

(Values after PubChem BioAssay (NCI).)
